Inconclusive results are not listed. Unless noted, calls follow the shape of the dose curve; as a rule, active = well fitted curve in either direction with a large enough effect (not every such curve was filed as active); inconclusive = small, poorly fitted or top-dose-only effect, or another doubt; inactive = flat fitted curve, though single readings scatter.
Legend:
[1] = AP1 Signaling Pathway (AID 357); details: ME-180 AP-1-bla reporter, EGF-induced, beta-lactamase ratio, 5 h; at 17.2 µM (top of the series) unless noted;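 also: ME-180 reporter cells stimulated with EGF at its EC50 level; % is scaled to controls: 0 for no effect and ±100 for the full control effect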
Method in brief: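 Beta-lactamase reporter under AP-1 response element, ME-180 background. Stimulus: EC50 EGF. Compound exposure 5 h, 37 °C. Detection: CCF4, 2.5 h RT, 460/530 nm. Values: AC50 from titration.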

[2] = NFAT Signaling Pathway (AID 444); details: Jurkat NFAT-bla M1, carbachol, beta-lactamase ratio, 5 h; at 17.2 µM (top of the series) unless noted;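 also: carbachol stimulus at about its EC50 of 1 µM final; % is scaled to controls: 0 for no effect and ±100 for the full control effect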
Method in brief: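 Jurkat cells with NFAT-driven β-lactamase reporter and co-expressed M1 receptor, stimulated with carbachol (final 1 uM, ~EC50), compound titration, 5 h at 37 °C. CCF4 loaded 1 h at RT; 460/530 nm ratio gave %activity and AC50.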

[3] = Stat Signaling Pathway (AID 446); details: ME-180 SIE beta-lactamase reporter, IL-6 stimulated, 5 h; at 17.2 µM (top of the series) unless noted;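 also: ME-180 cervical cancer cells given 40 pM IL-6 alongside compound; SIE-controlled beta-lactamase reporter measured as 460/530 nm FRET emission ratio; % is scaled to controls: 0 for no effect and ±100 for the full control effect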
Method in brief: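 ME-180 cells carrying a SIE-driven beta-lactamase reporter are stimulated with 40 pM IL-6 for 5 h at 37C in the presence of compound. The 460/530 nm FRET substrate ratio is read after 2.5 h at RT. Data are normalised to 300 pM IL-6 and to 125 nM JAK inhibitor controls.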

[4] = target: Glucocorticoid receptor (Homo sapiens) (UniProt P04150); assay: GR-GFP Redistribution (AID 450;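 active = compounds whose dose series gives a full or clear partial fitted curve of increased nuclear translocation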; also: potency is read from the fitted curve at half-maximal effect)
Chain of Glucocorticoid receptor (Homo sapiens) (P04150 whole entry, looked up): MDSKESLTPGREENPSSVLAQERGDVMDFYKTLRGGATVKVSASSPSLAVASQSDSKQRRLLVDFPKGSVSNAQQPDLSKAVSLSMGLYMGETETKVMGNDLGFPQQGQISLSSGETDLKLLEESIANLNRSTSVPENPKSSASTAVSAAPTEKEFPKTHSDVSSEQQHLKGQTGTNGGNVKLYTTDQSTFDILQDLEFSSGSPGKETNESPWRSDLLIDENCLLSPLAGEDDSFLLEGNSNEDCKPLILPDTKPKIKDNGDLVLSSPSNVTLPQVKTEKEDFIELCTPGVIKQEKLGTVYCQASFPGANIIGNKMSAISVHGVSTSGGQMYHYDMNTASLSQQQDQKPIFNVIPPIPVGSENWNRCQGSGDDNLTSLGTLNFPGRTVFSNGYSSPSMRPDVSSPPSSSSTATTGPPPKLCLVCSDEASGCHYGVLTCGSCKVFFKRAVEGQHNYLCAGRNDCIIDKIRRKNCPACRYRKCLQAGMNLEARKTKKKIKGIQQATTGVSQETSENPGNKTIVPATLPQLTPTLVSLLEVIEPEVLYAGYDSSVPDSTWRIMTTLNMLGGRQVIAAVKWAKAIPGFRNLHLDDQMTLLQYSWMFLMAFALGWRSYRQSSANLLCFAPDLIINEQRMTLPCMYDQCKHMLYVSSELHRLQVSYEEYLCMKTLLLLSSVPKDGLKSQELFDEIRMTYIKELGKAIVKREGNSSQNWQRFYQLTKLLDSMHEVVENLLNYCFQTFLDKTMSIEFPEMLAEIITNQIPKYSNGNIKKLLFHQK

O=C(NCCCn1ccnc1)c1cccnc1
inactive: activity change, negative = inhibition [1] 14.4% | activity change, negative = inhibition [2] -7.91% | activity, negative = inhibition [3] 6.38% | Potency [4] > 20.6 µM

COc1ccc(OCC(O)CN2C(=O)NC(C)(C)C2=O)cc1 (centres undefined)
inactive: activity change, negative = inhibition [1] -11.2% | activity change, negative = inhibition [2] 0.93% | activity, negative = inhibition [3] 9.74% | Potency [4] > 20.6 µM

CCOC(=O)C1=C(N)N2C(=O)CSC2=C(C(=O)OC)C1
inactive: activity change, negative = inhibition [1] -12.4% | activity change, negative = inhibition [2] 12.5% | activity, negative = inhibition [3] -25.6% | Potency [4] > 20.6 µM

CCCNc1ncnc2c1cnn2-c1ccc(OC)cc1
inactive: activity change, negative = inhibition [1] -10.2% | activity change, negative = inhibition [2] 3.93% | activity, negative = inhibition [3] -8.63% | Potency [4] > 20.6 µM

CCOCCn1c(SC)nc2c1c(=O)[nH]c(=O)n2C
inactive: activity change, negative = inhibition [1] 11% | activity change, negative = inhibition [2] -1.92% | activity, negative = inhibition [3] -1.1% | Potency [4] > 20.6 µM

FC(F)(F)c1cccc(N2CCc3cn[nH]c32)c1
inactive: activity change, negative = inhibition [1] -1.96% | activity change, negative = inhibition [2] 0.155% | activity, negative = inhibition [3] -1.19% | Potency [4] > 20.6 µM

Nc1nonc1-c1noc(N2CCOCC2)n1
inactive: activity change, negative = inhibition [1] 4.65% | activity change, negative = inhibition [2] -8.54% | activity, negative = inhibition [3] -2.07% | Potency [4] > 20.6 µM

Cc1nc(NS(=O)(=O)c2ccccc2)sc1NC(=O)OCCN(C)C
inactive: activity change, negative = inhibition [1] -8.74% | activity change, negative = inhibition [2] 13.4% | activity, negative = inhibition [3] 0.248% | Potency [4] > 20.6 µM

Cc1nn(C)cc1/C=N/O
inactive: activity change, negative = inhibition [1] 10.9% | activity change, negative = inhibition [2] -0.64% | activity, negative = inhibition [3] 4.83% | Potency [4] > 20.6 µM

CCOC(=O)c1cc2c(=O)n3ccccc3nc2n(Cc2ccccc2Cl)c1=N
inactive: activity change, negative = inhibition [1] -18.6% | activity change, negative = inhibition [2] 1.14% | activity, negative = inhibition [3] 2.43% | Potency [4] > 20.6 µM

O=C1CC(c2ccco2)CC(O)=C1C=Nc1cc(Cl)ccc1O (centres undefined)
inactive: activity change, negative = inhibition [1] -23.8% | activity change, negative = inhibition [2] -1.32% | activity, negative = inhibition [3] -10.9% | Potency [4] > 20.6 µM

COCc1[nH]nc2c1C(c1cccc(OC)c1)C(C#N)=C(N)O2 (centres undefined)
inactive: activity change, negative = inhibition [1] -19.1% | activity change, negative = inhibition [2] -19.7% | activity, negative = inhibition [3] -11% | Potency [4] > 20.6 µM

CCCOc1cccc(C2/C(=C(/O)c3ccc(F)cc3)C(=O)C(=O)N2CCN(C)C)c1 (centres undefined)
inactive: activity change, negative = inhibition [1] 3.27% | activity change, negative = inhibition [2] 2.49% | activity, negative = inhibition [3] -0.187% | Potency [4] > 20.6 µM

CCOC(=O)C1=C(CSc2nc(C)cc(C)c2C#N)OC(N)=C(C#N)C1c1cccs1 (centres undefined)
inactive: activity change, negative = inhibition [1] 18.8% | activity change, negative = inhibition [2] -27.2% | activity, negative = inhibition [3] -6.58% | Potency [4] > 20.6 µM

COc1cc(C)nc(N(C)S(=O)(=O)c2ccccc2Cl)n1
inactive: activity change, negative = inhibition [1] -3.56% | activity change, negative = inhibition [2] -19.3% | activity, negative = inhibition [3] 1.54% | Potency [4] > 20.6 µM

CCCCNC(=O)N1CCOCCOCCN(C(=O)NCCCC)CCOCCOCC1
inactive: activity change, negative = inhibition [1] 3.89% | activity change, negative = inhibition [2] 5.69% | activity, negative = inhibition [3] -1.16% | Potency [4] > 20.6 µM

COCCOC(=O)C1=C(C)OC(N)=C(C#N)C1c1ccco1 (centres undefined)
inactive: activity change, negative = inhibition [1] 0.22% | activity change, negative = inhibition [2] -14.6% | activity, negative = inhibition [3] -4.05% | Potency [4] > 20.6 µM

CCC(=O)OC1=C2C(=Nc3c(c(=O)n(C)c(=O)n3C)C2c2ccccc2)c2ccccc21 (centres undefined)
inactive: activity change, negative = inhibition [1] 8.9% | activity change, negative = inhibition [2] -4% | activity, negative = inhibition [3] 14.9% | Potency [4] > 20.6 µM

O=c1/c(=C/c2ccccn2)sc2n1CN(c1ccccc1)CN=2
inactive: activity change, negative = inhibition [1] 0.239% | activity change, negative = inhibition [2] -24.9% | activity, negative = inhibition [3] 5.04% | Potency [4] > 20.6 µM

CC(=O)/C(C#N)=C1\NC(=O)C(Cc2ccccc2)S1 (centres undefined)
inactive: activity change, negative = inhibition [1] 0.644% | activity change, negative = inhibition [2] -11.2% | activity, negative = inhibition [3] 3.16% | Potency [4] > 20.6 µM

CCOC(=O)c1c(C)oc2ccc(OCC(=O)C(C)(C)C)cc12
inactive: activity change, negative = inhibition [1] -23.5% | activity change, negative = inhibition [2] 2.59% | activity, negative = inhibition [3] -10.1% | Potency [4] > 20.6 µM

CC(=O)Nc1ccc(NCC(O)COc2ccccc2)cc1 (centres undefined)
inactive: activity change, negative = inhibition [1] -3% | activity change, negative = inhibition [2] -5.41% | activity, negative = inhibition [3] 3.96% | Potency [4] > 20.6 µM

C=C(C)CN1CCN(c2c(CCC#N)c(C)c(C#N)c3nc4ccccc4n23)CC1
inactive: activity change, negative = inhibition [1] 6.83% | activity change, negative = inhibition [2] 20% | activity, negative = inhibition [3] 9.9% | Potency [4] > 20.6 µM

CCNC(=O)N(C(=O)NCC)n1c(C)nnc1C
inactive: activity change, negative = inhibition [1] 6.49% | activity change, negative = inhibition [2] -11.9% | activity, negative = inhibition [3] 12.4% | Potency [4] > 20.6 µM

CC1(C)Cc2c(sc3nc4n(c(=O)c23)CCC4)CO1
inactive: activity change, negative = inhibition [1] -2.8% | activity change, negative = inhibition [2] 2.28% | activity, negative = inhibition [3] -2.43% | Potency [4] > 20.6 µM

O=C(c1cc(N2CCCCC2)nc2ccccc12)N1CCOCC1
inactive: activity change, negative = inhibition [1] -15.6% | activity change, negative = inhibition [2] -13.8% | activity, negative = inhibition [3] 4.94% | Potency [4] > 20.6 µM
